Measurements from PubChem BioAssay (NCATS).
Results filed as inconclusive are left out. Activity calls are given as the source filed them. The call rests on the fitted dose curve; in most records, active means well fitted curve in the direction sought with a large enough effect; inconclusive means small, poorly fitted or top-dose-only effect, or another doubt; inactive means no such curve, though single readings can be large; an effect the other way counts as inactive or inconclusive.

Tests used:
NIH3T3 [1] = experiment: Cytotoxic Profiling of Annotated Libraries Using Quantitative High-Throughput Screening (AID 1296008); settings: Five cell lines viability, CellTiter-Glo ATP luminescence, 48-72 h; stronger effect = lower value; further: nearly all actives have a fitted effect of over 60% in size
Procedure, shortened: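 Compounds were pin-transferred onto cells and incubated 48 or 72 hr at 37 degree Celsius, 95% humidity. CellTiter-Glo was added, plates sat 10 min at room temperature, then ATP-coupled luminescence was imaged as the viability read-out.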

HACAT = experiment: qHTS assay to identify novel small-molecules to repurpose for Merkel cell carcinoma treatment (AID 1296009); settings: MCC and control cell lines, CellTiter-Glo viability, 72 h; at 44.8 µM (top of the series) unless noted; further: nearly all actives have a fitted effect of over 60% in size
Procedure, shortened: (§1)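 Cells exposed to NPC (8-point) and MIPE (11-point) compound dilutions for 72 hr at 37 degree celsius; viability read by CellTiter-Glo luminescence, normalized to no-cell and DMSO in-plate controls.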

MCC-13 = experiment: as above; settings: MCC and control cell lines, CellTiter-Glo viability, 72 h; series mostly up to 46 µM
Procedure, shortened: as §1

MKL-1 = experiment: as above; settings: MCC and control cell lines, CellTiter-Glo viability, 72 h; series mostly up to 46 µM
Procedure, shortened: as §1

MKL-2 = experiment: as above; settings: MCC and control cell lines, CellTiter-Glo viability, 72 h; series mostly up to 46 µM
Procedure, shortened: as §1

UISO = experiment: as above; settings: MCC and control cell lines, CellTiter-Glo viability, 72 h; series mostly up to 46 µM
Procedure, shortened: as §1

WaGa = experiment: as above; settings: MCC and control cell lines, CellTiter-Glo viability, 72 h; series mostly up to 46 µM
Procedure, shortened: as §1

C33A = experiment: Primary qHTS to identify gynecologic anti-cancer compounds using libraries of approved drugs and bioactive compounds (AID 1345084); settings: Gynecologic cancer cell panel viability, ATPlite luminescence, 48 h; series mostly up to 57.5 µM; further: nearly all actives have a fitted effect of over 55% in size
Procedure, shortened: (§2)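 Cytotoxicity screen measuring ATP content by luciferase luminescence. Each compound is applied at five concentrations for 48 h at 37 C with 5% CO2.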

CASKI = experiment: as above; settings: Gynecologic cancer cell panel viability, ATPlite luminescence, 48 h; series mostly up to 57.5 µM
Procedure, shortened: as §2

Es-2 = experiment: as above; settings: Gynecologic cancer cell panel viability, ATPlite luminescence, 48 h; series mostly up to 57.5 µM
Procedure, shortened: as §2

HeLa = experiment: as above; settings: Gynecologic cancer cell panel viability, ATPlite luminescence, 48 h; series mostly up to 57.5 µM
Procedure, shortened: as §2

Hek293T [2] = experiment: as above; settings: Gynecologic cancer cell panel viability, ATPlite luminescence, 48 h, control line for the selectivity index; series mostly up to 57.5 µM
Procedure, shortened: as §2

JEG-3 = experiment: as above; settings: Gynecologic cancer cell panel viability, ATPlite luminescence, 48 h; series mostly up to 57.5 µM
Procedure, shortened: as §2

OV90 = experiment: as above; settings: Gynecologic cancer cell panel viability, ATPlite luminescence, 48 h; series mostly up to 57.5 µM
Procedure, shortened: as §2

PA-1 = experiment: as above; settings: Gynecologic cancer cell panel viability, ATPlite luminescence, 48 h; series mostly up to 57.5 µM
Procedure, shortened: as §2

SKOV3 = experiment: as above; settings: Gynecologic cancer cell panel viability, ATPlite luminescence, 48 h; series mostly up to 57.5 µM
Procedure, shortened: as §2

CAOV3 = experiment: as above; settings: Gynecologic cancer cell panel viability, ATPlite luminescence, 48 h; series mostly up to 57.5 µM
Procedure, shortened: as §2

MCC-26 = experiment: qHTS assay to identify novel small-molecules to repurpose for Merkel cell carcinoma treatment (AID 1296009); settings: MCC and control cell lines, CellTiter-Glo viability, 72 h; series mostly up to 46 µM; further: nearly all actives have a fitted effect of over 60% in size
Procedure, shortened: as §1

NIH3T3 [3] = experiment: as above; settings: MCC and control cell lines, CellTiter-Glo viability, 72 h; at 44.8 µM (top of the series) unless noted
Procedure, shortened: as §1

HEK293T [4] = experiment: as above; settings: MCC and control cell lines, CellTiter-Glo viability, 72 h; at 44.8 µM (top of the series) unless noted
Procedure, shortened: as §1
On the % scale 0 is the no-effect control and ±100 the full control effect.

O=C1c2cccc(O)c2C(=O)c2c(O)cccc21
inactive: max response (NIH3T3 [1]) -0.518% | outcome (HACAT) | outcome (MCC-13) | outcome (MKL-1) | outcome (MKL-2) | outcome (UISO) | outcome (WaGa) | outcome (C33A) | outcome (CASKI) | outcome (Es-2) | outcome (HeLa) | outcome (Hek293T [2]) | outcome (JEG-3) | Potency (OV90) | outcome (PA-1) | outcome (SKOV3)

CN1C[C@@H]2C[C@H]1CN2c1cc2c(cc1F)c(=O)c(C(=O)O)cn2C1CC1
inactive: max response (NIH3T3 [1]) -10.1% | outcome (HACAT) inactive [at 17.4 µM] | outcome (MCC-13) | outcome (MKL-1) | outcome (MKL-2) | outcome (UISO) | outcome (WaGa) | outcome (C33A) | outcome (CAOV3) | outcome (CASKI) | outcome (Es-2) | outcome (HeLa) | outcome (Hek293T [2]) | outcome (JEG-3) | Potency (OV90) | outcome (PA-1) | outcome (SKOV3)

CN1CCN(C(=O)C2CCCCC2)CC1
inactive: max response (NIH3T3 [1]) -7.73% | outcome (HACAT) | outcome (MCC-13) | outcome (MKL-1) | outcome (MKL-2) | outcome (UISO) | outcome (WaGa) | outcome (C33A) | outcome (CASKI) | outcome (Es-2) | outcome (HeLa) | outcome (Hek293T [2]) | outcome (JEG-3) | Potency (OV90) | outcome (PA-1)

O=C(CN1CCNCC1)NC1CCCCC1
inactive: outcome (NIH3T3 [1]) inactive; activator | outcome (MCC-13) | outcome (MCC-26) | outcome (MKL-1) | outcome (MKL-2) | outcome (NIH3T3 [3]) inactive; activator | outcome (UISO) | outcome (WaGa) | outcome (C33A) | outcome (CAOV3) | outcome (CASKI) | outcome (Es-2) | outcome (HeLa) | outcome (Hek293T [2]) | outcome (JEG-3) | Potency (OV90) | outcome (PA-1) | outcome (SKOV3)

C[C@@H]1O[C@@H](OC[C@H]2O[C@@H](Oc3c(-c4ccc(O)c(O)c4)oc4cc(O)cc(O)c4c3=O)[C@H](O)[C@@H](O)[C@@H]2O)[C@H](O)[C@H](O)[C@H]1O
inactive: max response (NIH3T3 [1]) -8.53% | outcome (HEK293T [4]) | outcome (MCC-13) | outcome (MKL-1) | outcome (MKL-2) | outcome (UISO) | outcome (WaGa) | outcome (C33A) | outcome (CAOV3) | outcome (CASKI) | outcome (Es-2) | outcome (HeLa) | outcome (Hek293T [2]) | outcome (JEG-3) | Potency (OV90) | outcome (PA-1) | outcome (SKOV3)

O=C(OOC(=O)c1ccccc1)c1ccccc1
inactive: outcome (NIH3T3 [1]) | outcome (MCC-13) | outcome (MCC-26) | outcome (MKL-1) | outcome (MKL-2) | outcome (NIH3T3 [3]) | outcome (UISO) | outcome (WaGa) | outcome (C33A) | outcome (CAOV3) | outcome (CASKI) | outcome (Es-2) | outcome (HeLa) | outcome (Hek293T [2]) | outcome (JEG-3) | Potency (OV90) | outcome (PA-1) | outcome (SKOV3)

CCCCCCCCCCC(CO)CCCCCCCC (stereo not drawn)
inactive: max response (NIH3T3 [1]) 1.86% | outcome (HEK293T [4]) | outcome (MCC-13) | outcome (MKL-1) | outcome (MKL-2) | outcome (UISO) | outcome (WaGa) | outcome (C33A) | outcome (CAOV3) | outcome (CASKI) | outcome (Es-2) | outcome (HeLa) | outcome (Hek293T [2]) | outcome (JEG-3) | Potency (OV90) | outcome (PA-1) | outcome (SKOV3)

C=CCN1C[C@H](C(=O)N(CCCN(C)C)C(=O)NCC)C[C@@H]2c3cccc4[nH]cc(c34)C[C@H]21
inactive: outcome (NIH3T3 [1]) | outcome (MCC-13) | outcome (MCC-26) | outcome (MKL-1) | outcome (MKL-2) | outcome (NIH3T3 [3]) | outcome (UISO) | outcome (WaGa) | outcome (C33A) | outcome (CAOV3) | outcome (CASKI) | outcome (Es-2) | outcome (HeLa) | outcome (Hek293T [2]) | outcome (JEG-3) | Potency (OV90) | outcome (PA-1) | outcome (SKOV3)

CC(C)C[C@@H](N)C(=O)O
inactive: max response (NIH3T3 [1]) 4.91% | outcome (HEK293T [4]) inactive [at 17.4 µM] | outcome (MCC-13) | outcome (MKL-1) | outcome (MKL-2) | outcome (UISO) | outcome (WaGa) | outcome (C33A) | outcome (CAOV3) | outcome (CASKI) | outcome (Es-2) | outcome (HeLa) | outcome (Hek293T [2]) | outcome (JEG-3) | Potency (OV90) | outcome (PA-1) | outcome (SKOV3)

CC(=O)Nc1ccc(C(=O)O)cc1
inactive: max response (NIH3T3 [1]) -2.27% | outcome (HEK293T [4]) | outcome (MCC-13) | outcome (MKL-1) | outcome (MKL-2) | outcome (UISO) | outcome (WaGa) | outcome (C33A) | outcome (CASKI) | outcome (Es-2) | outcome (HeLa) | outcome (Hek293T [2]) | outcome (JEG-3) | Potency (OV90) | outcome (PA-1) | outcome (SKOV3)

O=C(O)CNC(=O)c1ccccc1I
inactive: outcome (NIH3T3 [1]) | outcome (MCC-13) | outcome (MCC-26) | outcome (MKL-1) | outcome (MKL-2) | outcome (NIH3T3 [3]) | outcome (UISO) | outcome (WaGa) | outcome (C33A) | outcome (CAOV3) | outcome (CASKI) | outcome (Es-2) | outcome (HeLa) | outcome (Hek293T [2]) | outcome (JEG-3) | Potency (OV90) | outcome (PA-1)

C[C@@H](N)C(=O)O
inactive: max response (NIH3T3 [1]) -0.0264% | outcome (HEK293T [4]) | outcome (MCC-13) | outcome (MCC-26) | outcome (MKL-1) | outcome (MKL-2) | outcome (UISO) | outcome (WaGa) | outcome (C33A) | outcome (CASKI) | outcome (Es-2) | outcome (HeLa) | outcome (Hek293T [2]) | outcome (JEG-3) | Potency (OV90) | outcome (PA-1) | outcome (SKOV3)

O=C1CC[C@@H](C(=O)O)N1
inactive: max response (NIH3T3 [1]) 0.792% | outcome (HEK293T [4]) | outcome (MCC-13) | outcome (MKL-1) | outcome (MKL-2) | outcome (UISO) | outcome (WaGa) | outcome (C33A) | outcome (CAOV3) | outcome (CASKI) | outcome (Es-2) | outcome (HeLa) | outcome (Hek293T [2]) | outcome (JEG-3) | Potency (OV90) | outcome (PA-1) | outcome (SKOV3)

COC(=O)c1ccccc1C(=O)c1ccc(OCCN2CCCCC2)cc1
inactive: max response (NIH3T3 [1]) -3.51% | outcome (HEK293T [4]) | outcome (MCC-13) | outcome (MCC-26) | outcome (MKL-1) | outcome (MKL-2) | outcome (UISO) | outcome (WaGa) | outcome (C33A) | outcome (CAOV3) | outcome (CASKI) | outcome (Es-2) | outcome (HeLa) | outcome (Hek293T [2]) | outcome (PA-1)

CC1(C)[C@@H](OC(=O)CCC(=O)O)CC[C@]2(C)[C@H]3C(=O)C=C4[C@@H]5C[C@@](C)(C(=O)O)CC[C@]5(C)CC[C@@]4(C)[C@]3(C)CC[C@@H]12
inactive: outcome (NIH3T3 [1]) | outcome (MCC-13) | outcome (MCC-26) | outcome (MKL-1) | outcome (MKL-2) | outcome (NIH3T3 [3]) | outcome (UISO) | outcome (WaGa) | outcome (C33A) | outcome (CAOV3) | outcome (CASKI) | outcome (Es-2) | outcome (HeLa) | outcome (Hek293T [2]) | outcome (JEG-3) | Potency (OV90) | outcome (PA-1) | outcome (SKOV3)
